# Experimental data as given in PubChem BioAssay.
# “And” between values parts separate entries of the source, which are not always exact repeats. Equal values may be shown once. Inconclusive results are not listed. The source made the active and inactive calls.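 The calls were made as follows, unless noted: active = compounds whose cell count with miR-34 switched on is under 0.7 times the count with it off; inactive = the rest.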
# How the values were obtained:
# [1] = molecular target: ATP-dependent translocase ABCB1 (Homo sapiens) (UniProt P08183); assay: MDR1 (ABCB1) efflux transporter inhibition, cell-based (AID 377; in the data active = fluorescence slope change above about 50%); details: MDR1-expressing cells, fluorescent substrate accumulation slope; stronger effect = higher value; concentration not given here
# ATP-dependent translocase ABCB1 (Homo sapiens), sequence (P08183 whole entry, looked up): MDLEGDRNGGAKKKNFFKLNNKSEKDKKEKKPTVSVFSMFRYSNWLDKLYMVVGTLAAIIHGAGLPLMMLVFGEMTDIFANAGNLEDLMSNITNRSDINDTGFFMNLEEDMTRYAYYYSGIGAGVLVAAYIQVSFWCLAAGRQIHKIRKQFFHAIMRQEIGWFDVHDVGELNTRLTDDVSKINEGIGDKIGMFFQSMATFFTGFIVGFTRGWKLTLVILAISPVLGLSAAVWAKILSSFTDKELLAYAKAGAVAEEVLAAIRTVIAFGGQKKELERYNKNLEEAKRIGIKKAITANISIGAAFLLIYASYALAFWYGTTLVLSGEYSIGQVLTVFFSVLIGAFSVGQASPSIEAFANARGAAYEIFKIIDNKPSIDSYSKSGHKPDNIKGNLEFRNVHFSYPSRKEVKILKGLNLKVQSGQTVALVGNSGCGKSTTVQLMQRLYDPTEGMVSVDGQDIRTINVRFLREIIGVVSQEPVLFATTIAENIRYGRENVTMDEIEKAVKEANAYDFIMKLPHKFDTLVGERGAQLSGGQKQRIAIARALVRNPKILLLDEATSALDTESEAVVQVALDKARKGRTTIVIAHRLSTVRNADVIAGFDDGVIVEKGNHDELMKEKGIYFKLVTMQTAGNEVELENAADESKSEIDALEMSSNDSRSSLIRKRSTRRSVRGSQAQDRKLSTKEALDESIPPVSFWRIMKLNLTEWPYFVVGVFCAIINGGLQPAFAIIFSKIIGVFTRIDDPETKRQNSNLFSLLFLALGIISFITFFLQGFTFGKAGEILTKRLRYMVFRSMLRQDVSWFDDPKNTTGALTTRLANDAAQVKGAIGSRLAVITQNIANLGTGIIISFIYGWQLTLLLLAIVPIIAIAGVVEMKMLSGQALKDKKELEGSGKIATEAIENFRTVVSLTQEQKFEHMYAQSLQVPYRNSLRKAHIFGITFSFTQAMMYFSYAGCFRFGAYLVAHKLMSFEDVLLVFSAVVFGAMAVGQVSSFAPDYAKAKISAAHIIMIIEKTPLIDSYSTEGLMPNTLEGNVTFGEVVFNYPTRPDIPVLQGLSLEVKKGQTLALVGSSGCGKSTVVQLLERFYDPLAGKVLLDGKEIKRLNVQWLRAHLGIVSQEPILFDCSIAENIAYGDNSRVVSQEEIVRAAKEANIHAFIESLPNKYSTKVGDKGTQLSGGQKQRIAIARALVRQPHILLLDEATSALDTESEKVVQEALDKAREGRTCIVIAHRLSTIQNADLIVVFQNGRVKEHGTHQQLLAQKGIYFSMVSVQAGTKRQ
# [2] = hESC survival regulators, cell-based (AID 493140; call rule not given here;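 also: cells exposed to compounds for four days before counting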); details: human embryonic stem cell survival screen; stronger effect = higher value
# [3] = liver-stage malaria parasite growth inhibition, primary screen, cell-based, HepG2, luciferase luminescence, HepG2 viability (AID 624349; in the data active = parasite load remaining mostly below about 12%, no sharp cut-off; inactive = mostly above about 10%;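 also: 100% = mean of DMSO negative control wells on the same plate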); details: P. berghei liver stage in HepG2, luciferase luminescence, concentration not given here; parasite load remaining: stronger effect = lower value; viability: measured here: HepG2 viability without parasites
# [4] = sensitizers of A549 cells to miR-34 induction, primary screen, imaging, A549 dox-inducible miR-34, nuclei and caspase counts (AID 1347080); details: A549 miR-34 inducible, Hoechst nuclei count, 48 h
# [5] = stronger effect = lower value, cell number ratio, induced over uninduced
# [6] = measured here: relative caspase fold change +Dox/-Dox
# [7] = measured here: total cells with miR-34 induction, stronger effect = lower value
# [8] = measured here: total cells without miR-34 induction
Structure (SMILES),fluorescence slope change [1],survival [2],parasite load remaining [3],viability [3],"fold change [4, 5]","fold change [4, 6]","cell count [4, 7]","cell count [4, 8]"
COC(=O)C1=CO[C@@H](C)[C@H]2CN3CCc4c([nH]c5ccccc45)[C@@H]3C[C@H]12,76.8% (active),10.5 (inactive),108% (inactive) and 62.6% (inactive),97.4% and 74.1%,0.773 (inactive),1.63,5880,7600
CCCCCCCCCCCCCCCC(=O)OCC(COP(=O)(O)O)OC(=O)CCCCCCCCCCCCCCC (centres undefined),,95.5 (inactive),,,0.922 (inactive),1.21,5850,6340
O=C(O)CCC/C=C\C[C@@H]1[C@@H](/C=C/[C@@H](O)COc2cccc(C(F)(F)F)c2)[C@H](O)C[C@@H]1O,,118 (inactive),,,0.964 (inactive) and 1.06 (inactive),2.48 and 1.05,5470 and 6950,5680 and 6530
C[N+]1(C)C[C@@H](O)C[C@H]1C(=O)[O-],28.3% (inactive),7 (inactive),117% (inactive),106%,0.868 (inactive),1.07,8350,9610
CCCCCCCC/C=C\CCCCCCCC(=O)OC[C@@H](O)COP(=O)(O)O,,57.2 (inactive),,,0.957 (inactive) and 0.893 (inactive),1.42 and 0.522,6370 and 5350,6660 and 5990
CCCCCCCCCCCCCCCCOCC(CO)OC(C)=O (centres undefined),,63.3 (inactive),,,0.942 (inactive),1.66,5510,5840
O=C1C=CC(=O)c2c1ccc1c2ccc2ccccc21,25.9% (inactive),5.83 (inactive),14.2% (inactive) and 61.1% (inactive),64.9% and 72.9%,0.87 (inactive),1.13,7950,9140
COC(=O)[C@H]1[C@H]2C[C@@H]3c4[nH]c5cc(OC)ccc5c4CCN3C[C@H]2C[C@@H](OC(=O)/C=C/c2cc(OC)c(OC)c(OC)c2)[C@@H]1OC,61% (active),9.58 (inactive),26.9% (inactive) and 41.8% (inactive),94.2% and 77.7%,0.865 (inactive),1.32,7260,8390
CCCCCCCC/C=C\CCCCCCCCOC[C@H](COP(=O)([O-])OCC[N+](C)(C)C)OC(C)=O,,95.4 (inactive),,,0.905 (inactive),1.27,6070,6700
CC/C=C\C/C=C\C/C=C\C/C=C\C/C=C\C/C=C\CCC(=O)O[C@H](COCCCCCCCCCCCCCCCC)COP(=O)([O-])OCC[N+](C)(C)C,,68.5 (inactive),,,1.06 (inactive),1.37,5710,5380
CCCCCCCCCCCCCCC[C@@H](O)[C@H](CO)NC(C)=O,,81.5 (inactive),,,1.08 (inactive),1,5490,5090
CCCCCCCCCCCCCC(=O)N[C@H](C)[C@@H](O)c1ccccc1,,87.5 (inactive),,,1.02 (inactive),1.49 and 1.71,5830 and 6030,5700 and 5920
CO[C@@H]1[C@@H](OC(N)=O)[C@@H](O)C(Oc2ccc3c(O)c(NC(=O)c4ccc(O)c(CC=C(C)C)c4)c(=O)oc3c2C)OC1(C)C (some centres undefined),82.3% (active),,78.5% (inactive),90.9%,0.855 (inactive),1.4,9430,11000
CCCCCCCCCCCCCCCCOCC(COP(=O)([O-])OCC[N+](C)(C)C)OC (centres undefined),,64.4 (inactive),,,0.921 (inactive),1.04,5520,5990
CCCCCC(=O)/C=C/[C@@H]1[C@@H](C/C=C\CCCC(=O)O)[C@@H](O)C[C@H]1O,,66.1 (inactive),,,1.04 (inactive),1.11,6170,5940
C=C1C(c2ccc(C)cc2)=CCc2cc(C)cc(C)c21,,98.5 (inactive),,,0.866 (inactive),0.886,1920,2210
